Measured potencies and affinities stand elsewhere.
How the values were obtained:
[1] = tested on: Klebsiella pneumoniae; conditions: Concentration 32 ug.mL-1; ASSAY_TEST Inhibition of Bacterial Growth; detection method Absorption (OD600); MEDIA CAMHB; plate type 384well; NBS; CORNING #3640; time 18 hr
[2] = tested on: Candida albicans; conditions: 32 ug/mL
[3] = tested on: Cryptococcus neoformans; conditions: Concentration 32 ug.mL-1; ASSAY_TEST Inhibition of Fungal Growth; detection method Resazurin; Absorption (OD600-OD570); plate type 384well; NBS; CORNING #3640

Structure (SMILES) | Inhibition [1] | Inhibition [2] | Inhibition [3]
CCN(CC)CC.O=P(O)(O)OC1C[C@@H](O)[C@H](O)[C@@H]([C@H](O)CO)O1 (stereo not given in full) | 34.69% | 2.93% | -6.2%
OC[C@@H](O)[C@H]1OC(O)C[C@@H](O)[C@@H]1O (stereo not given in full) | 30.82% | 4.53% | -12.95%
CCN(CC)CC.C[C@@H](CC1O[C@H]([C@H](O)CO)[C@@H](O)[C@H](O)[C@@H]1O)OP(=O)(O)OC[C@H]1O[C@@H](n2cnc3c(N)ncnc32)[C@H](O)[C@@H]1O (stereo not given in full) | 9.8% | -0.9% | -12.32%
N.O=C(O)C1(O)C[C@@H](O)[C@H](O)[C@@H]([C@@H](O)CO)O1 (stereo not given in full) | 28.17% | 3.34% | -12.91%
CCN(CC)CC.C[C@@H](CC1O[C@H]([C@@H](O)CO)[C@@H](O)[C@H](O)[C@@H]1O)OP(=O)(O)O (stereo not given in full) | 41.76% | 0.34% | -7.83%
CCN(CC)CC.C[C@@H](CC1O[C@H]([C@@H](O)CO)[C@@H](O)[C@H](O)[C@@H]1O)OP(=O)(O)OC[C@H]1O[C@@H](n2cnc3c(N)ncnc32)[C@H](O)[C@@H]1O (stereo not given in full) | 27.9% | 0.32% | -9%
CCN(CC)CC.C[C@H](CC1O[C@H]([C@@H](O)CO)[C@@H](O)[C@H](O)[C@@H]1O)OP(=O)(O)O (stereo not given in full) | 38.35% | 1.33% | -5.02%
CCN(CC)CC.C[C@H](CC1O[C@H]([C@@H](O)CO)[C@@H](O)[C@H](O)[C@@H]1O)OP(=O)(O)OC[C@H]1O[C@@H](n2cnc3c(N)ncnc32)[C@H](O)[C@@H]1O (stereo not given in full) | 21.04% | -0.71% | -12.97%
CCN(CC)CC.C[C@H](CC1O[C@H]([C@H](O)CO)[C@@H](O)[C@H](O)[C@@H]1O)OP(=O)(O)OC[C@H]1O[C@@H](n2cnc3c(N)ncnc32)[C@H](O)[C@@H]1O (stereo not given in full) | 32.34% | 2.8% | -3.79%
CC(=O)CC1O[C@H]([C@@H](O)CO)[C@@H](O)[C@H](O)[C@@H]1O (stereo not given in full) | 30.36% | -0.45% | -7.35%
